Screening results deposited in PubChem by National Center for Advancing Translational Sciences (NCATS).
Tau fluor counter: counter-screen for tau fibril formation inhibitors; tau K18 P301L Alexa594 fluorescence, heparin fibrillization; Potency, µM (titrated, usually from 57.7 µM), inactives show at the top dose activity change, negative = decrease; actives 0.93% (n = 280,000); AID 1463; note: % is set by controls: 0 for no effect and ±100 for the full control effect; nearly all actives have a fitted effect of over 55% in size
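Human tau K18 P301L (15 uM unlabeled, 0.24 uM Alexa 594-labeled) in 100 mM sodium acetate pH 7 with 20 uM heparin, 6 hr at 37 C. ThT 30 uM added, 1 hr ambient; Alexa 594 FP and total fluorescence read at 555/632 nm.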
Tau fibril ThT: blocks human tau fibril formation measured by thioflavin T; P10636; recombinant tau K18 P301L (four-repeat tau fragment), heparin-induced fibrillization, ThT fluorescence; Potency, µM (titrated, usually from 57.4 µM), for the others: at the highest dose activity, negative = inhibition, actives largely listed as inhibitors; actives 2.1% (n = 270,000); AID 1460; note: % is set by controls: 0 for no effect and ±100 for the full control effect; nearly all actives have a fitted effect of over 55% in size
Target sequence (P10636 561-689 P618L limits assumed): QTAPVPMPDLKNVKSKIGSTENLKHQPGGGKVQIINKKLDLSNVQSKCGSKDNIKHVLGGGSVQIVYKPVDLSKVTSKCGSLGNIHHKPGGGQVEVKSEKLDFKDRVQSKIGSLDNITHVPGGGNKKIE
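Heparin-induced (20 uM) aggregation of recombinant human K18 P301L tau, 15 uM unlabeled with 0.24 uM labeled, pH 7 acetate buffer, 6 hr at 37 C with compound. Fibrils quantified by 30 uM ThT fluorescence after 1 hr ambient incubation.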
HTT cytoprotect: Huntington cell model cytoprotection by ATP luminescence | PC12 HTT-Q103 induced, cytoprotection, ATP luminescence, 40 h | Potency, µM (doses to about 56.4 µM), inactives show cytoprotection (ATP increase), actives largely listed as activators | actives 0.14% (n = 230,000) | AID 1471; note: % of control where 0% means no effect; nearly all actives have a fitted effect of over 45% in size
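Cells were plated at 1500 per well in phenol red-free DMEM with 5% equine and 5% calf serum. Tebufenozide (100 nM final) and compounds were added, then ATPlite reagent, and luminescence was read.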
HttQ103 aggreg: mutant huntingtin aggregation inhibition | PC12 HttQ103-GFP aggregates, Acumen cytometry, 40 h | Potency, µM (doses to about 46.1 µM), inactives show at the top dose activity change, negative = inhibition, actives largely listed as inhibitors | actives 1.1% (n = 220,000); note: % is set by controls: 0 for no effect and ±100 for the full control effect; nearly all actives have a fitted effect of over 60% in size
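Inducible Q103 Huntingtin exon 1–GFP PC12 line, 1500 cells/well in phenol red free DMEM with 5% equine and 5% calf serum. Tebufenozide 100 nM induced expression; compounds titrated; aggregates quantified by cytometry.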
Tau FP inhib: tau fibrillization inhibition (FP); P10636; K18 P301L tau heparin fibrillization, Alexa594 FP, 6 h; Potency, µM (highest dose often 57.7 µM), for the others: at the top dose activity, negative = inhibition, actives largely listed as inhibitors; actives 0.39% (n = 280,000); AID 1468; note: % is set by controls: 0 for no effect and ±100 for the full control effect; nearly all actives have a fitted effect of over 55% in size
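Human K18 P301L fragment (15 uM unlabeled plus 0.24 uM Alexa 594-labeled) in 100 mM sodium acetate pH 7 with compound, aggregation induced by 20 uM heparin for 6 hr at 37 C. ThT (30 uM) added for 1 hr, then Alexa 594 FP read.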
Numbers without * were called inactive; ? = inconclusive; . = no result shown; [ ] = dose if it differs, or a comment. Most compounds without a hit are left out; they make up all but 3.7% or so of the library. Calls come from the whole dose curve; as a rule, active = well fitted curve in the direction sought with a large enough effect; inconclusive = small, poorly fitted or top-dose-only effect, or another doubt; inactive = no such curve, though single readings can be large; an effect the other way counts as inactive or inconclusive. Potency is the fitted concentration of half-maximal effect.

SMILES	Tau fluor counter	Tau fibril ThT	HTT cytoprotect	HttQ103 aggreg	Tau FP inhib
CCN(C)c1ccc(/C=N\n2nnnc2N)cc1	0%	?	-62%	12%	12%
CC1(C)COC(c2ccc(F)c([N+](=O)[O-])c2)=N1	-21%	?	17%[10 µM]	35µM*	-7%
Oc1ccc(Br)cc1/C=N/N1CCCCC1	-24%	?	-46%[10 µM]	?	5%
N#C/C(=C1\C(=O)Nc2c(Cl)cc(Cl)cc21)c1nnc2n1CCCCC2	-25%	16µM*	2%	11%	?
C/C(=N\NC(=O)c1cc2ccccc2cc1O)c1ccc2c(c1)OCO2	?	7.1µM*	-23%	-7%	1%
Cc1cccc(C2NC(=O)c3c(sc(C)c3C)N2)c1O (stereo unspecified)	-14%	16µM*	-8%	-1%	-10%
CC(C)Cc1nn2c(=O)cc(COC(=O)c3ccc(NC(=O)C4CCCCC4)cc3)nc2s1	0%	0%	.	.	-1%
CCSc1nnnn1-c1ccccc1	-9%	-9%	5%[10 µM]	20%	-5%
CCOC(=O)C1=C(C)N=c2s/c(=C3\C(=O)Nc4ccccc43)c(=O)n2C1c1ccc2c(c1)OCO2 (stereo unspecified)	?	18µM*	-9%[10 µM]	19%	?
O=C1CC(c2ccc(Cl)cc2)CC(=O)C1CS(=O)(=O)c1ccccc1 (stereo unspecified)	-14%	?	-3%	3%	4%
c1csc(-c2csc3ncnc(NCCCN4CCOCC4)c23)c1	4%	-6%	26%[1.9 µM]	7.9µM*	4%
COCCCn1c(N)c(-c2nc3ccccc3n2C)c2nc3ccccc3nc21	16µM*[quencher]	18µM*	-29%	7%	?
CCOC(=O)CN1C(=O)N[C@@H](c2cccc(C(F)(F)F)c2)[C@H](C(=O)OC)[C@H]1C	3%[11.6 µM]	0%[11.5 µM]	-14%[10 µM]	.	0%[11.6 µM]
O=C(COC(=O)c1cccc2c1C(=O)c1ccccc1C2=O)NC1CCCCC1	?	-20%	-5%[10 µM]	22%	13%
Cc1ccc(/C=C(\C#N)C(=O)Nc2ccc(Br)cc2)o1	-2%	-8%	.	.	?
COc1ccc(NC(=O)CSc2nnc(N)s2)cc1	-4%	1%	3%	-2%	2%
COC(=O)N/N=C/c1cn(CCOc2ccccc2)c2ccccc12	?	?	-14%[10 µM]	0%[9.22 µM]	?
C=C[C@@]1(C)C[C@H](OC(=O)CSC(C)(C)CNC(=O)[C@@H](N)C(C)C)[C@@]2(C)C(C)CC[C@@]3(CCC(=O)[C@@H]32)[C@H](C)[C@H]1O (stereo partly specified)	.	.	-3%	19%	.
COc1ccc(Cl)cc1NC(=O)CN1C(=O)COc2ccc(S(=O)(=O)NC3CCCC3)cc21	-25%	6%	.	.	-1%
O=C(NCC(c1cccs1)S(=O)(=O)c1cccs1)c1ccc(Cl)cc1 (stereo unspecified)	-18%	-4%	.	.	?
COc1ccc(OC)c(C2CC(=O)Nc3ccc4ccccc4c32)c1 (stereo unspecified)	-16%	-16%	.	.	-10%
CC(=O)Nc1ccc(-c2cc(-c3ccc(NC(C)=O)cc3)nc(-c3ccccc3)n2)cc1	-8%	15%	-9%	27%	14µM*
CCCC(=O)Nc1nc(C)c(-c2csc(Nc3ccc(Cl)cc3)n2)s1	14µM*[quencher]	13µM*	-71%	-23%	7%
COc1ccc(NC(=S)N(CCCN2CCOCC2)Cc2cn(C)c3ccccc23)cc1	-25%	-8%	-41%[10 µM]	?	9%
CCCOC(=O)c1ccc(Oc2cn[nH]c2-c2ccc(O)cc2O)cc1	5µM*[quencher]	?	2%[10 µM]	-9%[9.22 µM]	?
SMILES	Tau fluor counter	Tau fibril ThT	HTT cytoprotect	HttQ103 aggreg	Tau FP inhib
O=C(O)CC12C[C@H]3C[C@@H](CC(O)(C3)C1)C2	.	.	-1%[10 µM]	.	.
Cn1cccc1C(=O)N1CCC2(CC1)CN(C(c1ccccc1)c1ccccc1)C2	.	.	-67%	.	.
CCN1C(=O)/C(=C2/C=Cc3ccccc3N2CC)SC1=S	?	13µM*	-43%	-19%	11%
CC1=NN(c2ccc(Cl)c(C(=O)O)c2)C(=O)/C1=C\c1ccc(-c2ccc(C(=O)O)cc2)o1	-10%	?	-5%	-5%	1%
CC(=O)Nc1ccc(/C=N/Nc2nc3ccccc3[nH]2)cc1	1%	?	-7%[10 µM]	1%	12%
CN=C1N[C@H](c2ccccc2)N(c2ccccc2)S1	-16%	20µM*	-70%	.	32µM*
CCS(=O)(=O)c1ccc(Sc2nncn2C)c([N+](=O)[O-])c1	-9%	-13%	-165%	11µM*	-7%
O=[N+]([O-])c1ccc(O)c(/C=N/Nc2ccccn2)c1	-24%	?	-58%[10 µM]	?	10%
CC(=O)Nc1cccc(-c2csc(Nc3cc(C)ccn3)n2)c1	18µM*[quencher]	?	-26%	?	5%
CC1CN(c2c(F)c(N)c3c(=O)c(C(=O)O)cn(C4CC4)c3c2F)CC(C)N1 (stereo unspecified)	-7%	-8%	?	19%	0%
COc1cccc(-n2c(C)c3c(OC)cccc(=O)c3c2C)c1	-26%	25µM*	3%[10 µM]	6%[9.22 µM]	?
CN(C)c1ccc(N/C=C/C(=O)c2ccccc2)cc1	?	1.8µM*	21%[10 µM]	25%	-18%
CCCN1C(=O)C(Cc2nc3ccccc3c(=O)n2CC)c2ccccc21 (stereo unspecified)	3%	6%	.	.	1%
CS(=O)(=O)Nc1cccc2cccnc12	-6%	-13%	-13%	?	-5%
O=S(=O)(c1ccc(F)cc1)n1ccc2cccnc21	-1%	-4%	0%[10 µM]	-3%	8%
CC(C)c1ccc(C2=CC(c3ccc(C(C)C)cc3)n3nnnc3N2)cc1 (stereo unspecified)	-1%	-5%	.	.	-14%
CCCn1c(NC(=O)c2cccc(C)c2C)nc2ccccc21	-17%	-18%	-57%	6.3µM*	5%
Cc1cc(N2CCCC2)ccc1/C=C1\NC(=S)N(C)C1=O	?	?	-11%	-26%	5%
C[C@@H](c1ccccc1)N1C(=O)[C@H]2[C@H]3[C@H](O)[C@H](O)C/C(=N/NC(=O)OCc4ccccc4)[C@@H]3CC[C@@H]2C1=O	-5%[11.6 µM]	-6%[11.5 µM]	3%[10 µM]	.	2%[11.6 µM]
Brc1ccc2nc(-c3c[nH]c4ccccc34)cn2c1	?	10µM*	-9%[10 µM]	15%	7%
O=C(Cc1csc(N2CCOCC2)n1)N/N=C/c1ccc(O)c(O)c1O	?	16µM*	-23%	-5%	32µM*
COc1ccc(NCc2cc3cc(OC)ccc3[nH]c2=O)cc1	-25%	7.9µM*	-20%	-8%	-4%
Nc1ncn([C@H]2O[C@@H](CO)[C@@H](O)[C@@H]2O)c(=O)n1	.	.	-44%[40.3 µM]	.	.
Cc1ccc(CCNS(=O)(=O)c2ccc3c(c2)C(C(C)C)C(=O)N3)cc1 (stereo unspecified)	-24%	-7%	.	.	-5%
COc1ccc(N=C2C(=Nc3ccc(OC)cc3)N(c3ccccc3)C(=S)N2C(=O)c2ccc(Cl)cc2)cc1	-26%	?	9%[10 µM]	-10%	4%
